Experimental data: PubChem BioAssay (EPA / NIEHS)
Values joined by “and” are separate entries in the source; they are usually repeats but may differ in a detail not shown here. Equal entries are not always repeated. A structure can be active in one record and inactive in another. Active and inactive are the calls of the source. The calls were made as follows: active = hit-call score of the fitted dose curve at least 0.9, where 1 is the maximum; inactive = score below 0.9.

How the values were obtained:
[1] = read-out: Interleukin-8 (IL8), CXCL8 (gene 3576); assay: BSK_MyoF_IL8: BioMAP Diversity Plus: MyoF Assay for Interleukin-8 (IL8) Biomarker Activity (AID 2284261); conditions: primary human lung fibroblasts
Procedure, shortened: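 Human lung fibroblast (MyoF system) cultures dosed for 24 h, then IL-8 measured by ELISA. Response taken relative to DMSO; parallel SRB total-protein staining for cytotoxicity.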

CD90, THY1 (gene 7070) = assay: BSK_BF4T_CD90: BioMAP Diversity Plus: BF4T Assay for CD90 Biomarker Activity (AID 2284262); conditions: primary human bronchial epithelial cells with fibroblasts
Procedure, shortened: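 CD90 levels by ELISA after 24 h treatment of human bronchial epithelial cell/dermal fibroblast cultures, analysed versus DMSO. Overt cytotoxicity checked in parallel cultures by sulforhodamine B staining.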

[2] = read-out: Interleukin-8 (IL8), CXCL8 (gene 3576); assay: BSK_BF4T_IL8: BioMAP Diversity Plus: BF4T Assay for Interleukin-8 (IL8) Biomarker Activity (AID 2284263); conditions: primary human bronchial epithelial cells with fibroblasts
Procedure, shortened: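 Human bronchial epithelial cells with dermal fibroblasts co-culture; IL-8 measured by ELISA 24 hours after dosing, fitted vs DMSO. Cytotoxicity tracked in parallel cultures by SRB total-protein staining.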

[3] = read-out: Interleukin-1 alpha (IL1a), IL1A (gene 3552); assay: BSK_BF4T_IL1a: BioMAP Diversity Plus: BF4T Assay for Interleukin-1 alpha (IL1a) Biomarker Activity (AID 2284264); conditions: primary human bronchial epithelial cells with fibroblasts
Procedure, shortened: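 ELISA read-out of IL-1α from bronchial epithelial cell/dermal fibroblast co-cultures 24 h after compound addition. Increases scored against DMSO negative control. Cytotoxicity monitored by sulforhodamine B staining of parallel cultures.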

Decorin, DCN (gene 1634) = assay: BSK_MyoF_Decorin: BioMAP Diversity Plus: MyoF Assay for Decorin Biomarker Activity (AID 2284265); conditions: primary human lung fibroblasts
Procedure, shortened: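 Human lung fibroblast cultures were dosed for 24 h, and decorin was then measured by ELISA. Parallel cultures were stained with sulforhodamine B for total protein as a cytotoxicity check. Gain of signal was fitted relative to DMSO.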

[4] = BSK_MyoF_SRB: Viability Assessment in the BioMAP Diversity Plus: MyoF Assay (AID 2284267); conditions: primary human lung fibroblasts;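 also: total protein by SRB absorbance in parallel cultures as cytotoxicity measure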
Procedure, shortened: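 Cytotoxicity read-out: after 10% TCA fixation, parallel human lung fibroblast cultures were stained with 0.1% SRB at 24 h post-dosing and read at 560 nm; DMSO served as baseline.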

[5] = read-out: Matrix Metallopeptidase 1 (MMP1), MMP1 (gene 4312); assay: BSK_MyoF_MMP1: BioMAP Diversity Plus: MyoF Assay for Matrix Metallopeptidase 1 (MMP1) Biomarker Activity (AID 2284268); conditions: primary human lung fibroblasts
Procedure, shortened: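 Human lung fibroblast primary cells; MMP1 measured by ELISA 24 h after dosing, fitted in the positive direction relative to DMSO. Parallel SRB staining (0.1%, after 10% TCA fixation, 560 nm) assesses overt cytotoxicity.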

[6] = read-out: TIMP metallopeptidase inhibitor 1 (TIMP1), TIMP1 (gene 7076); assay: BSK_MyoF_TIMP1: BioMAP Diversity Plus: MyoF Assay for TIMP metallopeptidase inhibitor 1 (TIMP1) Biomarker Activity (AID 2284269); conditions: primary human lung fibroblasts
Procedure, shortened: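 ELISA read-out of TIMP-1 from primary human lung fibroblast cultures 24 h after compound dosing; gain of signal relative to DMSO vehicle baseline defines activity.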

[7] = read-out: Matrix Metallopeptidase 1 (MMP1), MMP1 (gene 4312); assay: BSK_BF4T_MMP1: BioMAP Diversity Plus: BF4T Assay for Matrix Metallopeptidase 1 (MMP1) Biomarker Activity (AID 2284270); conditions: primary human bronchial epithelial cells with fibroblasts
Procedure, shortened: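 MMP-1 quantified by ELISA in primary human bronchial epithelial/dermal fibroblast co-cultures, 24 hours post-dosing, with DMSO as baseline; parallel sulforhodamine B staining (560 nm) tracks overt cytotoxicity.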

[8] = read-out: Matrix Metallopeptidase 3 (MMP3), MMP3 (gene 4314); assay: BSK_BF4T_MMP3: BioMAP Diversity Plus: BF4T Assay for Matrix Metallopeptidase 3 (MMP3) Biomarker Activity (AID 2284271); conditions: primary human bronchial epithelial cells with fibroblasts
Procedure, shortened: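 MMP-3 level read by ELISA after 24 h chemical exposure of bronchial epithelial cell/dermal fibroblast co-cultures, fitted upward relative to DMSO. Parallel cultures stained with 0.1% SRB after TCA fixation gauge overt cytotoxicity.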

[9] = read-out: Tissue plasminogen activator (tPA), PLAT (gene 5327); assay: BSK_BF4T_tPA: BioMAP Diversity Plus: BF4T Assay for Tissue plasminogen activator (tPA) Biomarker Activity (AID 2284272); conditions: primary human bronchial epithelial cells with fibroblasts
Procedure, shortened: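 tPA level quantified by ELISA at 24 h post-treatment in bronchial epithelial/dermal fibroblast co-cultures, gain of signal scored against DMSO baseline. Parallel cultures stained with 0.1% SRB (560 nm) to flag overt cytotoxicity.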

[10] = BSK_BF4T_SRB: Viability Assessment in the BioMAP Diversity Plus: BF4T Assay (AID 2284274); conditions: primary human bronchial epithelial cells with fibroblasts
Procedure, shortened: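 Cytotoxicity measured as total protein: cells fixed with 10% TCA, stained with 0.1% SRB, read at 560 nm. Bronchial epithelial/dermal fibroblast co-culture, 24 h after dosing, with positive-direction fitting relative to DMSO.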

[11] = read-out: urokinase Plasminogen Activator (uPA), PLAU (gene 5328); assay: BSK_BF4T_uPA: BioMAP Diversity Plus: BF4T Assay for urokinase Plasminogen Activator (uPA) Biomarker Activity (AID 2284275); conditions: primary human bronchial epithelial cells with fibroblasts
Procedure, shortened: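 uPA levels measured by ELISA at 24 hours in BF4T cultures (bronchial epithelial cells plus dermal fibroblasts) and compared with DMSO; cytotoxicity tracked in parallel cultures by sulforhodamine B staining.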

[12] = read-out: Matrix Metallopeptidase 9 (MMP9), MMP9 (gene 4318); assay: BSK_BF4T_MMP9: BioMAP Diversity Plus: BF4T Assay for Matrix Metallopeptidase 9 (MMP9) Biomarker Activity (AID 2284276); conditions: primary human bronchial epithelial cells with fibroblasts
Procedure, shortened: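 MMP-9 levels were measured by ELISA after 24 h exposure of bronchial epithelial cell/dermal fibroblast co-cultures, with DMSO as baseline. Parallel cultures were stained with 0.1% SRB after TCA fixation, read at 560 nm, to flag overt cytotoxicity.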

[13] = read-out: Interleukin-8 (IL8), CXCL8 (gene 3576); assay: BSK_IMphg_IL8: BioMAP Diversity Plus: IMphg Assay for Interleukin-8 (IL8) Biomarker Activity (AID 2284277); conditions: primary human endothelial cells with macrophages
Procedure, shortened: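 IL-8 levels were measured by ELISA 24 h after dosing in primary human venular endothelial cell–macrophage cultures, referenced to DMSO; parallel SRB staining monitored overt cytotoxicity.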

[14] = read-out: Intercellular Adhesion Molecule 1 (ICAM1), ICAM1 (gene 3383); assay: BSK_BE3C_ICAM1: BioMAP Diversity Plus: BE3C Assay for Intercellular Adhesion Molecule 1 (ICAM1) Biomarker Activity (AID 2284278); conditions: primary human bronchial epithelial cells
Procedure, shortened: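 ICAM-1 quantified by ELISA and fitted against DMSO baseline, 24 h post-dosing in BE3C cultures of primary human lung bronchial epithelial cells. Cytotoxicity checked in parallel cultures by total protein SRB staining.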

[15] = read-out: Interferon-inducible T-cell alpha chemoattractant (ITAC), CXCL11 (gene 6373); assay: BSK_BE3C_ITAC: BioMAP Diversity Plus: BE3C Assay for Interferon-inducible T-cell alpha chemoattractant (ITAC) Biomarker Activity (AID 2284279); conditions: primary human bronchial epithelial cells
Procedure, shortened: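 ELISA read-out of I-TAC after 24 h chemical dosing of human lung primary bronchial epithelial cells; gain-of-signal fit vs DMSO baseline. Parallel SRB total-protein staining (0.1% SRB, 10% TCA fixation, 560 nm) assessed cytotoxicity.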

[16] = read-out: Interleukin-8 (IL8), CXCL8 (gene 3576); assay: BSK_BE3C_IL8: BioMAP Diversity Plus: BE3C Assay for Interleukin-8 (IL8) Biomarker Activity (AID 2284280); conditions: primary human bronchial epithelial cells
Procedure, shortened: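 Primary human bronchial epithelial cells (BE3C system) were exposed to test chemical for 24 h, and IL-8 levels were then measured by ELISA. Activity was fitted in the positive (gain-of-signal) direction against a DMSO negative-control baseline.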

[17] = read-out: Plasminogen Activator Inhibitor-1 (PAI1), SERPINE1 (gene 5054); assay: BSK_BF4T_PAI1: BioMAP Diversity Plus: BF4T Assay for Plasminogen Activator Inhibitor-1 (PAI1) Biomarker Activity (AID 2284273); conditions: primary human bronchial epithelial cells with fibroblasts
Procedure, shortened: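 PAI-1 levels quantified by ELISA 24 h post-dosing in bronchial epithelial cell plus dermal fibroblast cultures. Signal gain referenced to DMSO baseline. Sulforhodamine B total-protein staining of parallel wells checked cytotoxicity.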

KRT18 (gene 3875) = assay: BSK_BF4T_Keratin818: BioMAP Diversity Plus: BF4T Assay for Keratin 818 Biomarker Activity (AID 2284266); conditions: primary human bronchial epithelial cells with fibroblasts
Procedure, shortened: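 Keratin 8/18 levels quantified by ELISA after 24 h chemical treatment of bronchial epithelial cell/dermal fibroblast co-cultures, fitted in positive direction relative to DMSO. Parallel SRB staining tracks overt cytotoxicity.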

Measured: AC50

FC(F)(F)C(F)(F)C(F)(F)N(C(F)(F)C(F)(F)C(F)(F)F)C(F)(F)C(F)(F)C(F)(F)F
not listed: [17] | KRT18 (gene 3875)
inactive: all other assays above

OCC(F)(F)C(F)(F)C(F)(F)F
not listed: KRT18 (gene 3875)
inactive: all other assays above

C=CC(=O)OCC(F)(F)C(F)(F)C(F)(F)C(F)(F)C(F)(F)C(F)(F)C(F)(F)F
not listed: [17]
inactive: all other assays above

FC(F)(I)C(F)(F)C(F)(F)C(F)(F)I
inactive: CD90, THY1 (gene 7070) | [5] | [13] | [16]
active: [1] 57.5 µM and 48 µM and 48.5 µM | [2] 45.6 µM and 51 µM and 55.6 µM | [3] 55.2 µM and 45.6 µM and 47.3 µM | Decorin, DCN (gene 1634) 45.8 µM and 45.9 µM and 54.5 µM | [4] 46.5 µM and 53 µM and 53.4 µM | [5] 52 µM and 48.5 µM | [6] 56 µM and 47.7 µM and 46.9 µM | [7] 51.2 µM and 48.6 µM and 50.2 µM | [8] 49.7 µM and 50.4 µM and 51.2 µM | [9] 39.8 µM and 46.2 µM and 48.8 µM | [10] 51.3 µM and 50.7 µM and 46.5 µM | [11] 49.9 µM and 53.8 µM and 46.2 µM | [12] 54.1 µM and 47 µM and 46.8 µM | [13] 1.19 µM | [14] 44.1 µM and 41.4 µM and 55.3 µM | [15] 46.2 µM and 51.9 µM and 49.2 µM | [16] 47.4 µM and 46 µM

OCC(F)(F)C(F)(F)C(F)(F)C(F)F
inactive: [1] | CD90, THY1 (gene 7070) | [2] | [3] | Decorin, DCN (gene 1634) | [4] | [5] | [6] | [7] | [8] | [9] | [10] | [11] | [12] | [13] | [14] | [15] | [16]
active: Decorin, DCN (gene 1634) 5.95 µM | [16] 14.5 µM

O=C(O)C(F)(OC(F)(F)C(F)(OC(F)(F)C(F)(OC(F)(F)C(F)(F)C(F)(F)F)C(F)(F)F)C(F)(F)F)C(F)(F)F (stereo not drawn)
not listed: [17]
inactive: all other assays above

O=P(O)(O)OCCC(F)(F)C(F)(F)C(F)(F)C(F)(F)C(F)(F)C(F)(F)F
inactive: all assays above

FC(F)(F)C(F)(F)C(F)(F)C(F)(F)C(F)(F)C(F)(F)CC1CO1 (stereo not drawn)
not listed: KRT18 (gene 3875)
inactive: all other assays above

O=C(O)C(F)(F)C(F)(F)C(F)(F)C(F)(F)C(F)(F)C(F)(F)C(F)(F)C(F)(F)C(F)(F)C(F)(F)C(F)(F)C(F)(F)F
not listed: [17] | KRT18 (gene 3875)
inactive: all other assays above

FC(F)(F)C(F)(F)C(F)(F)C(F)(F)CCI
active: [1] 5.95 µM | [8] 8.85 µM
inactive: [1] | CD90, THY1 (gene 7070) | [2] | [3] | Decorin, DCN (gene 1634) | [4] | [5] | [6] | [7] | [8] | [9] | [10] | [11] | [12] | [13] | [14] | [15] | [16]
